This is part of a sample that, as a whole, favours compounds with a hit. Of some 83,000 tested, about 20% had one in any assay.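 Plates (96-well) were seeded with cells, treated with compound at one concentration, and incubated for 48 hours before percent growth was determined.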 Calls of active or inactive are those of the source. How the source made its calls: active means growth percent below 10; inactive means the rest.

One assay relates to A549/ATCC NSCLC. Nature of the assay: NCI-60 one-dose screen, 48 h (100 = growth as untreated, 0 = no growth, -100 = all killed). Particulars: 10 µM.
Consider `O=C(Cn1nc(-c2ccccc2)ccc1=O)NNC(=S)NC1CCCCC1`, for which the growth was 114% (inactive).
On to `O=C(/C=C/Nc1ccccc1)c1ccc2c(c1)Nc1ccccc1S2`, for which the growth is 87.7% (inactive).
For `CC1(c2ccccc2)NC(=O)N(CC(=O)Nc2ccc(C(=O)/C=C/c3ccc(Br)cc3)cc2)C1=O` (stereo not drawn), the growth is 38.9% (inactive).

The next assay relates to 786-0 renal. The assay is described as above. Particulars: 10 µM.
As to `O=c1oc2ccc(-c3ccc(F)cc3F)cc2c(=O)n1-c1ccc(F)c(Cl)c1`, the growth is 7.54% (active).
Same read-out and setting: with `O=C(c1ccc(O)cc1)C1[C@H](c2ccccc2Br)[C@@H](c2ccccc2)NC12C(=O)Nc1ccc(Br)cc12` (stereo partly drawn) the figure was 47.8% (inactive); with `O=C(Nc1cccc(-c2cn(-c3ccc4oc(=O)ccc4c3)nn2)c1)Nc1cc(C(F)(F)F)cc(C(F)(F)F)c1`, 29.3% (inactive).
`O=C1N/C(=N\c2nccs2)S/C1=C\c1cccs1`: the growth was 43.2% (inactive).
Take `COc1ccc2[nH]c(O)c(N=NC(=O)COc3ccc(NC(=O)Nc4ccc(Cl)cc4)cc3)c2c1`: the growth is 21.4% (inactive).
The same measure, in the same setting: the value for `COc1ccc(OC)c(-c2cc(-c3c[nH]c4ccccc34)nc(N)c2C#N)c1` was -52.3% (active); that for `N#Cc1ccc(-c2nn(-c3ccc(C(=O)O)cc3)cc2CNc2ccc(Oc3ccccc3)cc2)cc1` was 30.5% (inactive).
In the case of `N#Cc1ccc(-c2nn(-c3ccc(C(=O)O)cc3)cc2CNc2cc(Cl)cc(C(F)(F)F)c2)cc1`, the growth was 11.5% (inactive).
Regarding `CO[C@@H]1CSS[C@H]1Cn1nc(-c2ccc(Oc3ccccc3)cc2)c2c(N)ncnc21`, the growth is 55.3% (inactive).
Take `Cc1ccn2c(C(=O)c3ccc(Br)cc3)cc(-c3cc(-c4ccc(N(C)C)cc4)c(C#N)c(N)n3)c2c1`: the growth was 40.9% (inactive).
